In the supplement of paper PMC6555819:

How the values were obtained:
Test in all cases: PBM binding z-score (relative to random genomic background probes); higher = stronger binding; sequences stand for … in GC…GCGATTGACAGCGTAGAATGAAGG
[1] = tested on: FXR:RXRa (NR concentration 270 nM, RXRa partner concentration 90 nM)
Outline: (§1)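 Custom Agilent 4×180K protein-binding microarrays carried double-stranded probes. Their 34-nt variable regions held direct-repeat seeds, single-nucleotide variants, half-site ablations and random human genomic background sequences. Arrays were incubated 1 h with ligand-free nuclear receptor dimers in PBS pH 7.4, 2% milk, 0.02% Triton X-100, 1 mM DTT, 0.2 mg/mL BSA and 0.4 mg/ml salmon testes DNA. Antibodies against each partner (one per run) detected binding, and scanned fluorescence was regression-normalized. Binding z-scores use random background probes as reference.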

[2] = tested on: LXRa:RXRa (NR concentration 270 nM, RXRa partner concentration 90 nM)
Outline: as §1

[3] = tested on: LXRa homodimer (NR concentration 270 nM)
Outline: as §1

[4] = tested on: LXRb:RXRa (NR concentration 270 nM, RXRa partner concentration 90 nM)
Outline: as §1

[5] = tested on: LXRb homodimer (NR concentration 270 nM)
Outline: as §1

[6] = tested on: PPARa:RXRa (NR concentration 270 nM, RXRa partner concentration 90 nM)
Outline: as §1

[7] = tested on: PPARg:RXRa (NR concentration 180 nM, RXRa partner concentration 90 nM)
Outline: as §1

[8] = tested on: PPARg:RXRa 270nM:90nM, anti-RXR (NR concentration 270 nM, RXRa partner concentration 90 nM)
Outline: as §1

[9] = tested on: PPARg:RXRa 30nM:10nM, anti-RXR (NR concentration 30 nM, RXRa partner concentration 10 nM)
Outline: as §1

[10] = tested on: PPARg:RXRa 90nM:30nM, anti-RXR (NR concentration 90 nM, RXRa partner concentration 30 nM)
Outline: as §1

[11] = tested on: PPARg:RXRa DBDmut IVT, anti-RXR (DBD mutation: RXRa K156A/R161A, NR concentration 270 nM, RXRa partner concentration 90 nM)
Outline: as §1

[12] = tested on: PPARg:RXRa IVT, anti-PPARg (NR concentration 270 nM, RXRa partner concentration 90 nM)
Outline: as §1

[13] = tested on: PPARg DBDmut:RXRa IVT, anti-PPARg (DBD mutation: PPARg1 K132A/R137A, NR concentration 270 nM, RXRa partner concentration 90 nM)
Outline: as §1

[14] = tested on: PPARg DBDmut IVT, anti-PPARg (DBD mutation: PPARg1 K132A/R137A, NR concentration 270 nM)
Outline: as §1

[15] = tested on: PPARg homodimer (NR concentration 180 nM)
Outline: as §1

[16] = tested on: PXR:RXRa (NR concentration 270 nM, RXRa partner concentration 90 nM)
Outline: as §1

[17] = tested on: PXR homodimer (NR concentration 270 nM)
Outline: as §1

[18] = tested on: RARa:RXR (NR concentration 270 nM, RXRa partner concentration 90 nM)
Outline: as §1

[19] = tested on: RARa homodimer (NR concentration 270 nM)
Outline: as §1

[20] = tested on: RARb:RXRa (NR concentration 270 nM, RXRa partner concentration 90 nM)
Outline: as §1

| Sequence | PBM binding z-score [1] | PBM binding z-score [2] | PBM binding z-score [3] | PBM binding z-score [4] | PBM binding z-score [5] | PBM binding z-score [6] | PBM binding z-score [7] | PBM binding z-score [8] | PBM binding z-score [9] | PBM binding z-score [10] | PBM binding z-score [11] | PBM binding z-score [12] | PBM binding z-score [13] | PBM binding z-score [14] | PBM binding z-score [15] | PBM binding z-score [16] | PBM binding z-score [17] | PBM binding z-score [18] | PBM binding z-score [19] | PBM binding z-score [20] |
| --- | --- | --- | --- | --- | --- | --- | --- | --- | --- | --- | --- | --- | --- | --- | --- | --- | --- | --- | --- | --- |
| ATCGAAAGGTCGTGTGGTGAGTATACAGAAAGGC | 4.91 | 4.22 | 0.724 | 3.43 | 1.53 | 4.84 | 3.01 | 3.37 | 1.38 | 2.57 | 0.568 | 1.69 | 2.41 | 1.23 | 2.3 | 3.25 | 0.999 | 3.74 | 1.51 | 3.6 |
| CCGACTGTGGCAAAGGTTACCATACTCAGTACGA | 0.857 | 1.38 | 0.228 | 1.73 | -0.558 | 4.03 | 8.41 | 7.91 | 6.78 | 8.43 | 2.07 | 3.83 | 0.000701 | -0.266 | 1.71 | 1.84 | 0.27 | 2.56 | 0.0109 | 1.9 |
| ATCTCTCGGTAACAAGTTCAGTGAAAGAGAGGAC | 0.379 | 0.429 | 0.428 | 0.549 | 0.942 | 0.533 | 0.157 | 0.369 | 0.251 | 0.484 | -0.852 | 0.6 | 0.792 | 1.21 | 0.807 | 1.46 | 1.77 | 0.694 | 0.38 | 1.49 |
| TCTCGGAGGACACGAAGGTCAGGGCTTTCCAGAG | 1.55 | 1.29 | 0.139 | 1.17 | -0.91 | 2.13 | 0.576 | 1.75 | 2.15 | 1.9 | 1.37 | 0.884 | -0.402 | -1.18 | 1.07 | 1.89 | 0.452 | 2.52 | -0.205 | 3.48 |
| CTACCATGGTGAACAAGGTCGTTGATTACTATTC | 0.251 | 0.452 | 0.165 | 1.23 | -0.219 | 1.07 | 0.161 | 0.378 | -0.000193 | 0.175 | 0.666 | 0.434 | 0.343 | 0.226 | 0.387 | 1.56 | 0.655 | 1.43 | 0.262 | 0.627 |
| ATATGTCGGTTAAGGGTCATTCAGGTTGGTTCGC | 4.54 | 4.44 | 3.12 | 4.03 | 1.48 | 5.44 | 8.83 | 8.47 | 7.13 | 9.33 | 2.75 | 4.81 | 2.12 | 1.06 | 3.13 | 5.03 | 2.46 | 4.78 | 2.84 | 3.31 |
| CGTCCAAGGTCAGCAGGCCAGTGAAAGCGACGTG | 4.9 | 3.41 | -0.314 | 2.31 | -0.659 | 4.69 | 2.86 | 3.35 | 0.155 | 1.84 | 2.35 | 2.56 | -0.196 | -0.403 | 1.55 | 2.26 | -0.0334 | 3.14 | 0.266 | 5.01 |
| CCTTACGGGTCACTCCAGGTTATAGCGTCGGAGT | 5.26 | 7.75 | 1.89 | 5.52 | 0.0674 | 4.65 | 3.13 | 3.94 | 1.17 | 2.7 | 2.49 | 3.79 | 0.79 | -0.822 | 2.29 | 5.1 | 0.516 | 4.18 | 0.581 | 3.74 |
| TATACAGGGTCAAAGGCCAGAGTACGAATGTCGA | 7.35 | 6.25 | 2.5 | 4.96 | 1.86 | 6.57 | 8.48 | 7.61 | 5.77 | 7.93 | 2.36 | 5.11 | 2.18 | 1.49 | 2.55 | 4.55 | 0.583 | 5.75 | 0.928 | 4.5 |
| ATCTCTAGGTTACAAGTTCAGTGAAAGAGAGGAC | 1.64 | 2.33 | 1.68 | 1.55 | 1.77 | 2.51 | 2.72 | 3.25 | 1.77 | 2.97 | 4.27 | 4.41 | 1.99 | 3.28 | 2.22 | 2.38 | 2.41 | 2.03 | 1.88 | 2.69 |
| TCTTGTAGATCAAGCAGGTTAACAAAGCCTGAGT | 0.489 | 0.545 | 0.00608 | 0.81 | -0.426 | 0.99 | -0.0763 | 1.23 | 2.44 | 2.04 | 1.57 | 0.741 | 0.45 | 0.44 | 0.0405 | 0.699 | 0.326 | 0.629 | -0.263 | 0.298 |
| TAGCCTAGGTCAATGGGCCAGTATAGTACGCATC | 3.09 | 2.16 | -0.016 | 1.51 | -0.146 | 3.27 | 2.95 | 2.83 | 0.834 | 1.67 | 1.98 | 3.19 | -0.338 | -0.429 | 0.9 | 0.686 | -0.285 | 1.56 | 0.0956 | 3.67 |
| CCTCGGAGGACAACAGGAAGTCAGAGCTGCCAGA | -0.229 | -0.454 | -0.458 | -0.667 | -0.823 | -0.671 | 0.123 | -0.726 | -1.03 | -1.13 | -0.28 | -0.806 | -1.35 | -1.22 | 0.0465 | -0.665 | -0.485 | -0.454 | 0.0942 | 0.863 |
| TCGTATAGGTAAACAGGTGAAAGTCCGTAAGTTA | 1.19 | 0.963 | 0.191 | 0.852 | 0.0957 | 1.95 | 1.46 | 2.64 | 2.92 | 2.76 | 2.73 | 2.33 | 0.663 | 0.619 | 1.46 | 0.831 | 0.735 | 1.22 | 1.47 | 0.797 |
